Source: PubChem BioAssay
BAZ2B block: BAZ2B (human) inhibition; AlphaScreen BAZ2B-H3K14Ac peptide displacement; Q9UIF8; Potency, µM (highest dose often 114 µM), usual class: inhibitors; actives 4.4% (n = 360,000); further: nearly all actives have a fitted effect of over 60% in size
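BAZ2B 50 nM plus b-H3(5-23)K14Ac 50 nM, PBS pH 7.4/0.01% Tween-20, 30 min RT; compound added (max 110 uM), 30 min RT; streptavidin donor/Ni-chelate acceptor beads 10 ug/mL final, 20 min dark; AlphaScreen read.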
G9a block: inhibitors of human histone lysine methyltransferase G9a | Q96KQ7 | Potency, µM (doses to about 102 µM), most hits filed as inhibitors | actives 8.8% (n = 350,000) | G9a H3K9 monomethylation, AlphaScreen, 2 h; further: nearly all actives have a fitted effect of over 75% in size
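Enzyme 20 nM + cpd, 15 min RT; add b-H3K9 pep 500 nM / SAM 20 uM; 2 h RT; anti-H3K9me1 Ab 0.5 ug/mL + SA donor / anti-rabbit acceptor beads 20 ug/mL each, 10 min; AlphaScreen read.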
JMJD2A Tudor inh: blocks the human JMJD2A Tudor domain. O75164. AlphaScreen JMJD2A-Tudor / H3K4me3 peptide binding. Potency, µM (top dose mostly 114 µM), most hits filed as inhibitors. actives 4.4% (n = 390,000). AID 504339; further: nearly all actives have a fitted effect of over 50% in size
HP1b binding inh: HP1-beta chromodomain-methylated histone interaction inhibition | Potency, µM (doses to about 114 µM), most hits filed as inhibitors | actives 0.56% (n = 390,000) | AID 540317 | P83916 | AlphaScreen HP1-beta / biotin-H3K9me3 peptide binding; further: nearly all actives have a fitted effect of over 70% in size
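AlphaScreen: HP1-beta (50 nM) preformed 30 min with biotin-H3(1-18)K9me3 peptide (50 nM) in PBS pH 7.4, 0.01% Tween-20. Compound added for 30 min at RT, then streptavidin donor/nickel chelate acceptor beads (10 ug/mL) for 30 min.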
Sfp inh: inhibitors of Bacillus subtilis Sfp phosphopantetheinyl transferase; Q9F4F7; Biochemical Sfp PPTase activity, qHTS; Potency, µM, hits mostly inhibitors; actives 3.5% (n = 310,000); AID 1490;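 further: the enzyme is Sfp with the accession as filed and its product quenches rhodamine fluorescence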
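Sfp 15 nM + cpd, 15 min RT; start w/ rhodamine-CoA 5 uM, BHQ-2-YbbR 12.5 uM (final); 50 mM Hepes pH 7.6, 10 mM MgCl2, 0.01% NP-40, 0.01% BSA; read 525/598 nm at 0 and 30 min.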
Large screens that a line does not name were inactive. This is a sample that favours compounds with a hit; in the whole collection about 12% have one here. The call rests on the fitted dose curve; in most records, active means well fitted curve in the direction sought with a large enough effect; inconclusive means small, poorly fitted or top-dose-only effect, or another doubt; inactive means no such curve, though single readings can be large; an effect the other way counts as inactive or inconclusive.

CSc1ccc(CCNC(=O)C2CCN(c3ncnc4c3nc3n4CCCCC3)CC2)cc1	none (no result: Sfp inh)
Cc1ccc(N=N/C(=C\O)C(=O)c2ccc(Cl)cc2)cc1	BAZ2B block 11µM, G9a block 25µM, HP1b binding inh inconclusive
CCc1cc2c(s1)c1cnn(Cc3ccccc3F)c(=O)c1n2C	none (no result: BAZ2B block, G9a block, HP1b binding inh, Sfp inh)
O=S(=O)(NCCN1CCOCC1)c1ccc(Cl)c(Cl)c1	G9a block inconclusive
CCCc1nnc(NC(=O)C2CC(=O)N(C3CCCC3)C2)s1 (stereo unspecified)	G9a block 22µM
N#C/C(=C\C1=C(N2CCOCC2)C(=C/c2cccc([N+](=O)[O-])c2)/CC1)C(=O)Nc1ccccc1F	BAZ2B block 1.26µM, G9a block 2.51µM, HP1b binding inh inconclusive, Sfp inh inconclusive
Cc1cc(C(F)(F)F)nn1Cc1n[nH]c(=S)n1-c1ccc(Cl)cc1	G9a block 1.6µM
O=C(NC1CC(=O)N(c2ccccc2)C1)c1ccc(S(=O)(=O)N2CCCCC2)cc1 (stereo unspecified)	none (no result: Sfp inh)
O=C(COc1ccccc1-c1ccccc1)NCc1ccco1	Sfp inh 89µM (no result: BAZ2B block)
CC(=O)C1=C(O)C(=O)N(C)C1c1ccccc1[N+](=O)[O-] (stereo unspecified)	G9a block 11µM, JMJD2A Tudor inh inconclusive, HP1b binding inh inconclusive, Sfp inh 71µM
O=C(C1COc2ccccc2O1)N1CCc2ccccc21 (stereo unspecified)	BAZ2B block 45µM, G9a block 50µM, JMJD2A Tudor inh 79µM, HP1b binding inh inconclusive
COc1ccc2[nH]cc(CCNc3ncncc3-c3c(C)noc3C)c2c1	none (no result: BAZ2B block, JMJD2A Tudor inh, HP1b binding inh)
O=C(c1ccco1)N(Cc1ccccc1)Cc1ccccn1	BAZ2B block inconclusive, G9a block 79µM
Nc1c(S(=O)(=O)c2ccccc2)c2nc3ccccc3nc2n1Cc1ccco1	Sfp inh 20µM
Cc1ccc(CNc2oc(-c3ccc(COc4ccc(C)cc4)o3)nc2C#N)cc1	BAZ2B block inconclusive, G9a block inconclusive (no result: Sfp inh)
CC(=O)c1cccc(NC(=O)C2CCCN(c3nnc(-n4cccc4)s3)C2)c1 (stereo unspecified)	none (no result: Sfp inh)
O=C(Nc1cccc(Cl)c1Cl)C1CCN(C(=O)c2cccs2)CC1	none
CN1C(=O)N(C)C2(c3ccccc3)NC(=O)NC12c1ccccc1 (stereo unspecified)	none
CC=C(/C(=C/C)c1ccc(O)cc1)c1ccc(O)cc1	none (no result: BAZ2B block, JMJD2A Tudor inh, HP1b binding inh)
COc1cccc(CN(C)C(=O)c2cc(-c3ccc(F)cc3)nc3ccccc23)c1	BAZ2B block inconclusive, G9a block inconclusive, Sfp inh 22µM
COCCNC(=O)CCCn1c(SCc2ccccc2Cl)nc2c(sc3ccccc32)c1=O	none (no result: Sfp inh)
CCC(C)Sc1nc(O)cc(=O)[nH]1 (stereo unspecified)	none
COC(=O)c1ccc(-n2c(C)cc(C(=O)COC(=O)CNS(=O)(=O)c3ccc(C)cc3)c2C)cc1	G9a block inconclusive, JMJD2A Tudor inh 22µM
Cc1ccc(CCCOC(=O)CN2CCCCC2)cc1	none
Cc1cccc(OCC(=O)NNC(=O)Cn2c(=O)cnc3ccccc32)c1	none (no result: Sfp inh)
CN1CCc2nc(SCC(=O)Nc3cccc(F)c3)c(C#N)c(-c3cccs3)c2C1	BAZ2B block 50µM, JMJD2A Tudor inh inconclusive, Sfp inh 79µM (no result: G9a block)
Cc1ccccc1OCCn1ccnc1	G9a block inconclusive
COC(=O)c1cc(OC)c(OC)cc1NC(=O)c1ccccc1C	none
COc1ccc(OC)c(/C(O)=C/C(=O)C(=O)Nc2cc(C)ccc2OC)c1	BAZ2B block inconclusive
CC1=C([N+](=O)[O-])C(c2ccccc2)C2=C(N1)c1ccccc1C2=O (stereo unspecified)	BAZ2B block 35µM, G9a block 10µM, JMJD2A Tudor inh 25µM, HP1b binding inh inconclusive, Sfp inh inconclusive
COc1ccc(Cl)cc1NC(=O)C(C)NC(c1ccccc1)c1ccccc1 (stereo unspecified)	G9a block 79µM
Cc1ccc(N2CCN(C(=O)c3cnn(-c4ccc(C)c(C)c4)c3C3CCNCC3)CC2)c(C)c1	BAZ2B block inconclusive, JMJD2A Tudor inh inconclusive (no result: Sfp inh)
COc1ccccc1CNc1ccnc(-c2ccc3c(c2)OCO3)n1	Sfp inh 50µM (no result: BAZ2B block, G9a block, JMJD2A Tudor inh, HP1b binding inh)
N#CC1=C(N)NC(=S)C(C(N)=O)C1c1ccccc1F (stereo unspecified)	G9a block 50µM, Sfp inh 0.71µM
COc1ccc(-c2ccc3c(N)c(C(=O)c4ccc(OC)c(OC)c4)sc3n2)cc1	G9a block 2.8µM, JMJD2A Tudor inh inconclusive
CNC(=S)NNc1nc(C)cc(C)n1	G9a block 1.3µM, JMJD2A Tudor inh inconclusive, HP1b binding inh 79µM, Sfp inh 2.5µM
Cc1cccc(CSCc2ccc(C(=O)O)o2)c1	HP1b binding inh inconclusive
Clc1ccc(-c2csc(-c3cccnc3)n2)s1	G9a block 40µM
Cc1ccc(Cn2c(=N)n(CC(=O)c3ccc([N+](=O)[O-])cc3)c3ccccc32)cc1	G9a block 50µM, Sfp inh 35µM
O=C(CNC(=O)c1ccc(Br)o1)NCc1ccc(Cl)cc1Cl	none
COc1cc(/C=C(\C#N)C(=O)NCCc2ccccc2)cc(OC)c1O	G9a block 32µM
CCN1CCN(CC#CCOc2ccccc2OC)CC1	BAZ2B block 22µM, JMJD2A Tudor inh 0.79µM, HP1b binding inh inconclusive, Sfp inh inconclusive
COCCN1CCc2c(C)nc3c(-c4ccc(OC)c(OC)c4)cnn3c21	G9a block 79.4µM
CC(NS(=O)(=O)c1ccccc1)C1COc2ccccc2O1 (stereo unspecified)	none
COc1ccc(OC)c(S(=O)(=O)Nc2cc3c(cc2C)n(C)c(=O)c(=O)n3C)c1	none (no result: Sfp inh)
COC(=O)c1c(C)oc2ccc(N(C(=O)c3ccncc3)S(=O)(=O)c3ccc(C)cc3C)cc12	none
NC(=O)CCC(NS(=O)(=O)c1ccc(Cl)cc1)C(=O)NCc1ccccc1 (stereo unspecified)	none (no result: JMJD2A Tudor inh, HP1b binding inh)
Cc1ccc(-n2cc(C(=O)Oc3ccc(F)cc3)c3ccccc3c2=O)cc1	none (no result: Sfp inh)
O=C(Nc1ccccc1)C1CCN(c2nccs2)CC1	G9a block 50µM
Nc1cccc(Nc2ncnc3ccccc23)c1	BAZ2B block 50µM, Sfp inh inconclusive
Cc1cc(C(=O)c2ccccc2)c(NC(=O)CN2CCOCC2)s1	none
Cc1noc(C)c1CSc1nnc(-c2ccccc2F)n1CCc1ccccc1	G9a block 40µM
C/C(=N\Nc1ccc(Cl)cc1)c1ccncc1	BAZ2B block inconclusive, G9a block inconclusive, JMJD2A Tudor inh inconclusive
